“And” between values parts separate entries of the source, which are not always exact repeats. Identical values can stand only once. Inconclusive results are not listed. Entries that show only a call come without a potency. Where a structure was tested more than once in an assay, its records may differ in their call. The source made the active and inactive calls. Calls come from the whole dose curve; as a rule, active = well fitted curve in the direction sought with a large enough effect; inconclusive = small, poorly fitted or top-dose-only effect, or another doubt; inactive = no such curve, though single readings can be large; an effect the other way counts as inactive or inconclusive.
Test: NS1 protein of Zika virus - qHTS assay to identify small molecule inhibitors in human HEK 293 cells (AID 1347053); note: nearly all actives have a fitted effect of over 55% in size
Details: HEK293 ZIKV MR766 infection, NS1 TR-FRET, 24 h; series mostly up to 46.1 µM; activity change, negative = inhibition: at the top concentration
Summary of the method: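 In this cell-based screen, HEK 293 cultures received compound for one hour before Zika MR766 at MOI = 0.5. NS1 was quantified 24 hours later by TR-FRET, normalized to virus-free wells and infected wells.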
In the case of `NC(N)=NC(N)=NCCc1ccccc1`, the Potency is reported as “inactive”. In the case of `COc1cccc(N(C)C(=S)Oc2ccc3c(c2)CCCC3)n1`, the Potency is reported as “inactive and 18.7 µM (active)”. For `CN1CCCC(n2nc(Cc3ccc(Cl)cc3)c3ccccc3c2=O)CC1` (stereo unspecified), the “activity change, negative = inhibition” value was 21.2% (inactive). With `COc1ccc2cc3[n+](cc2c1OC)CCc1cc2c(cc1-3)OCO2` the “activity change, negative = inhibition” value was 30.2% (inactive). For `CC1=NN(c2ccccc2)C(=O)C1`, the Potency was “inactive”. For `COc1cc2c(Nc3ccc(Br)cc3F)ncnc2cc1OCC1CCN(C)CC1`, the “activity change, negative = inhibition” value was -7.81% (inactive). For `Nc1[nH]c(=O)ncc1F`, the Potency was “inactive”. With `CCN[C@H]1C[C@H](C)S(=O)(=O)c2sc(S(N)(=O)=O)cc21` the Potency was “inactive”. In the case of `Nc1nc(=S)c2[nH]cnc2[nH]1`, the Potency is reported as “inactive”. With `CCCCc1oc2ccc(NS(C)(=O)=O)cc2c1C(=O)c1ccc(OCCCN(CCCC)CCCC)cc1` the Potency was 11.8 µM (active). For `O=C(O)c1cn(C2CC2)c2cc(N3CCNCC3)c(F)cc2c1=O`, the Potency was “inactive”. For `CCc1cc(C(N)=S)ccn1`, the Potency was “inactive”. With `CC(C)(C)NC(=O)[C@H]1CC[C@H]2[C@@H]3CC[C@H]4NC(=O)C=C[C@]4(C)[C@H]3CC[C@]12C` the Potency was “inactive”. With `CCCc1cc(C(N)=S)ccn1` the Potency was “inactive”.

Test: qHTS of pediatric cancer cell lines to identify multiple opportunities for drug repurposing: Primary screen for TC32 cells (AID 1347089); note: nearly all actives have a fitted effect of over 60% in size
Details: TC32 Ewing sarcoma viability, CellTiter-Glo luminescence, 48 h; series mostly up to 45.8 µM; activity change, negative = cytotoxic: at the top concentration
Summary of the method: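 Measured quantity: luminescence from CellTiter-Glo, reflecting metabolically active TC32 cells following 48 h of compound. Curves came straight from multi-point titrations, with 8 or 11 points in primary and 11 in confirmatory screening.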
For `CC(C(=O)O)c1ccc2c(c1)CC(=O)c1ccccc1S2` (stereo unspecified), the Potency was “inactive”. In the case of `CCCOc1ccc(C(=O)OCCN(CC)CC)cc1N`, the Potency is reported as “inactive”. For `N[C@@H](C(=O)N[C@@H]1C(=O)N2C(C(=O)O)=C(Cl)CS[C@H]12)c1ccccc1`, the Potency was “inactive”. For `CC(C)OC(=O)C(C(=O)OC(C)C)=C1SC=CS1`, the Potency was “inactive”. With `COc1nc(N)nc2c1ncn2[C@@H]1O[C@H](CO)[C@@H](O)[C@@H]1O` the Potency was “inactive”. In the case of `CCOc1cc(N)c(Cl)cc1C(=O)NCC1CN(Cc2ccc(F)cc2)CCO1` (stereo unspecified), the Potency is reported as “inactive”. For `CN1CCN(c2c(F)cc3c(=O)c(C(=O)O)cn4c3c2OCN4C)CC1`, the Potency was “inactive”. For `CN1CCN(c2c(F)cc3c(=O)c(C(=O)O)cn(CCF)c3c2F)CC1`, the Potency was “inactive”. In the case of `COc1ccc(-c2ccc3cc(C(=O)O)ccc3c2)cc1C12CC3CC(CC(C3)C1)C2`, the Potency is reported as “inactive”. For `NCCCC(O)(P(=O)(O)O)P(=O)(O)O`, the Potency was “inactive”. For `CCn1cc(C(=O)O)c(=O)c2cc(F)c(N3CCN(C)CC3)cc21`, the Potency was “inactive”. With `CO[C@@H]1[C@@H](OC(N)=O)[C@@H](O)[C@H](Oc2ccc3c(O)c(NC(=O)c4ccc(O)c(CC=C(C)C)c4)c(=O)oc3c2C)OC1(C)C` the Potency was “inactive”. In the case of `Cc1c(-c2ccc(O)cc2)n(Cc2ccc(OCCN3CCCCCC3)cc2)c2ccc(O)cc12`, the “activity change, negative = cytotoxic” value is reported as 10.1% (inactive). With `CCC(C)(C)c1ccc(CC(C)CN2C[C@@H](C)O[C@@H](C)C2)cc1` (stereo partly specified) the Potency was “inactive”. For `CCCCOc1ccc(CC(=O)NO)cc1`, the Potency was “inactive”. For `CC(=O)CC(c1ccccc1)c1c(O)c2ccccc2oc1=O` (stereo unspecified), the Potency was “inactive”. With `NNC(=O)c1ccncc1` the Potency was “inactive”. For `NC(N)=NC(N)=NCCc1ccccc1`, the Potency was “inactive”. With `COc1cccc(N(C)C(=S)Oc2ccc3c(c2)CCCC3)n1` the Potency was “inactive”. With `O=c1oc2c(O)c(O)cc3c(=O)oc4c(O)c(O)cc1c4c23` the Potency was “inactive”. With `C1CCC(C(CC2CCCCN2)C2CCCCC2)CC1` (stereo unspecified) the “activity change, negative = cytotoxic” value was 5.68% (inactive). With `CC1=NN(c2ccccc2)C(=O)C1` the Potency was “inactive”. With `COc1cc2c(Nc3ccc(Br)cc3F)ncnc2cc1OCC1CCN(C)CC1` the “activity change, negative = cytotoxic” value was -1.19% (inactive). For `Nc1[nH]c(=O)ncc1F`, the Potency was “inactive”. In the case of `COC(c1ccccc1)(c1ccccc1)[C@H](Oc1nc(C)cc(C)n1)C(=O)O`, the Potency is reported as “inactive”. For `CCCc1nc(C)c2c(=O)[nH]c(-c3cc(S(=O)(=O)N4CCN(CC)CC4)ccc3OCC)nn12`, the “activity change, negative = cytotoxic” value was 6.38% (inactive). In the case of `CCN[C@H]1C[C@H](C)S(=O)(=O)c2sc(S(N)(=O)=O)cc21`, the Potency is reported as “inactive”. In the case of `Nc1nc(=S)c2[nH]cnc2[nH]1`, the Potency is reported as 3.33 µM (active). In the case of `CCCCc1oc2ccc(NS(C)(=O)=O)cc2c1C(=O)c1ccc(OCCCN(CCCC)CCCC)cc1`, the “activity change, negative = cytotoxic” value is reported as 2.85% (inactive). With `O=C(O)c1cn(C2CC2)c2cc(N3CCNCC3)c(F)cc2c1=O` the Potency was “inactive”. For `CCc1cc(C(N)=S)ccn1`, the Potency was “inactive”. With `Cc1cccc(N(C)C(=S)Oc2ccc3ccccc3c2)c1` the Potency was “inactive”. In the case of `CC(C)(C)NC(=O)[C@H]1CC[C@H]2[C@@H]3CC[C@H]4NC(=O)C=C[C@]4(C)[C@H]3CC[C@]12C`, the Potency is reported as “inactive”. With `CCCc1cc(C(N)=S)ccn1` the Potency was “inactive”.

Test: qHTS of pediatric cancer cell lines to identify multiple opportunities for drug repurposing: Primary screen for DAOY cells (AID 1347090); note: nearly all actives have a fitted effect of over 55% in size
Details: DAOY medulloblastoma viability, CellTiter-Glo luminescence, 48 h; series mostly up to 46 µM; activity change, negative = cytotoxic: at the top concentration
Summary of the method: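 Eight- or eleven-point concentration series, 48 h treatment at 37 degrees C in growth media; readout CellTiter-Glo luminescence. Potency and efficacy were taken from the concentration-response curves.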
For `CCCOc1ccc(C(=O)OCCN(CC)CC)cc1N`, the Potency was “inactive”. With `N[C@@H](C(=O)N[C@@H]1C(=O)N2C(C(=O)O)=C(Cl)CS[C@H]12)c1ccccc1` the Potency was “inactive”. With `CC(C)OC(=O)C(C(=O)OC(C)C)=C1SC=CS1` the “activity change, negative = cytotoxic” value was 1.7% (inactive). In the case of `COc1nc(N)nc2c1ncn2[C@@H]1O[C@H](CO)[C@@H](O)[C@@H]1O`, the Potency is reported as “inactive”. With `CCOc1cc(N)c(Cl)cc1C(=O)NCC1CN(Cc2ccc(F)cc2)CCO1` (stereo unspecified) the Potency was “inactive”. In the case of `CN1CCN(c2c(F)cc3c(=O)c(C(=O)O)cn4c3c2OCN4C)CC1`, the Potency is reported as “inactive”. With `CN1CCN(c2c(F)cc3c(=O)c(C(=O)O)cn(CCF)c3c2F)CC1` the Potency was “inactive”. For `NCCCC(O)(P(=O)(O)O)P(=O)(O)O`, the Potency was “inactive”. With `CCn1cc(C(=O)O)c(=O)c2cc(F)c(N3CCN(C)CC3)cc21` the Potency was “inactive”. For `CO[C@@H]1[C@@H](OC(N)=O)[C@@H](O)[C@H](Oc2ccc3c(O)c(NC(=O)c4ccc(O)c(CC=C(C)C)c4)c(=O)oc3c2C)OC1(C)C`, the Potency was “inactive”. In the case of `CCC(C)(C)c1ccc(CC(C)CN2C[C@@H](C)O[C@@H](C)C2)cc1` (stereo partly specified), the “activity change, negative = cytotoxic” value is reported as -19.9% (inactive). In the case of `CCCCOc1ccc(CC(=O)NO)cc1`, the Potency is reported as 11.8 µM (active). With `CC(=O)CC(c1ccccc1)c1c(O)c2ccccc2oc1=O` (stereo unspecified) the Potency was “inactive”. With `NNC(=O)c1ccncc1` the Potency was “inactive”. For `NC(N)=NC(N)=NCCc1ccccc1`, the Potency was 18.7 µM (active). In the case of `COc1cccc(N(C)C(=S)Oc2ccc3c(c2)CCCC3)n1`, the Potency is reported as “inactive”. For `O=c1oc2c(O)c(O)cc3c(=O)oc4c(O)c(O)cc1c4c23`, the “activity change, negative = cytotoxic” value was -7.92% (inactive). For `C1CCC(C(CC2CCCCN2)C2CCCCC2)CC1` (stereo unspecified), the “activity change, negative = cytotoxic” value was -17.3% (inactive). With `COc1ccc2cc3[n+](cc2c1OC)CCc1cc2c(cc1-3)OCO2` the Potency was 6.68 µM (active) and 18.7 µM (active). For `CC1=NN(c2ccccc2)C(=O)C1`, the Potency was “inactive”. In the case of `Nc1[nH]c(=O)ncc1F`, the Potency is reported as “inactive”. In the case of `COC(c1ccccc1)(c1ccccc1)[C@H](Oc1nc(C)cc(C)n1)C(=O)O`, the Potency is reported as “inactive”. For `CCN[C@H]1C[C@H](C)S(=O)(=O)c2sc(S(N)(=O)=O)cc21`, the Potency was “inactive”. For `Nc1nc(=S)c2[nH]cnc2[nH]1`, the Potency was 2.11 µM (active) and 1.87 µM (active). With `O=C(O)c1cn(C2CC2)c2cc(N3CCNCC3)c(F)cc2c1=O` the Potency was “inactive”. For `CCc1cc(C(N)=S)ccn1`, the Potency was “inactive”. In the case of `Cc1cccc(N(C)C(=S)Oc2ccc3ccccc3c2)c1`, the Potency is reported as “inactive”. With `CCCc1cc(C(N)=S)ccn1` the Potency was “inactive”.
Potency is the fitted concentration of half-maximal effect.
